Source: the supplement of paper PMC11732987, “Enantioselective OTUD7B fragment discovery through chemoproteomics screening and high-throughput optimisation” (Communications Chemistry, 2025)

Tests used:
Assay in all cases: log2 ratio of Biotin-Ahx-Ub-VS probe labelling (fragment/DMSO); higher = less target engagement (more negative = stronger competition), active = hit call of the paper (q ≤ 0.05, log2 ratio ≤ -1)
Details in all cases: compound concentration: 200 uM; treatment time: 3 h
USP34 = USP34 (UniProt Q70CQ2)
In short: (§1)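 Average log2 ratios of fragment over vehicle were obtained by unpaired t-test from global-median-normalised Spectronaut label-free quantities. Proteins with ≥2 unique peptides were included. HEK293T lysate (495 µg per sample) was treated in triplicate with fragment at 200 µM or vehicle for 3 h, then with Biotin-Ahx-Ub-VS at 0.5 µM final for 1 h, and labelled DUBs were NeutrAvidin-enriched and run by diaPASEF LC-MS/MS.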

USP36 = biological target: T1, USP36 (UniProt Q9P275)
T1 sequence (whole entry): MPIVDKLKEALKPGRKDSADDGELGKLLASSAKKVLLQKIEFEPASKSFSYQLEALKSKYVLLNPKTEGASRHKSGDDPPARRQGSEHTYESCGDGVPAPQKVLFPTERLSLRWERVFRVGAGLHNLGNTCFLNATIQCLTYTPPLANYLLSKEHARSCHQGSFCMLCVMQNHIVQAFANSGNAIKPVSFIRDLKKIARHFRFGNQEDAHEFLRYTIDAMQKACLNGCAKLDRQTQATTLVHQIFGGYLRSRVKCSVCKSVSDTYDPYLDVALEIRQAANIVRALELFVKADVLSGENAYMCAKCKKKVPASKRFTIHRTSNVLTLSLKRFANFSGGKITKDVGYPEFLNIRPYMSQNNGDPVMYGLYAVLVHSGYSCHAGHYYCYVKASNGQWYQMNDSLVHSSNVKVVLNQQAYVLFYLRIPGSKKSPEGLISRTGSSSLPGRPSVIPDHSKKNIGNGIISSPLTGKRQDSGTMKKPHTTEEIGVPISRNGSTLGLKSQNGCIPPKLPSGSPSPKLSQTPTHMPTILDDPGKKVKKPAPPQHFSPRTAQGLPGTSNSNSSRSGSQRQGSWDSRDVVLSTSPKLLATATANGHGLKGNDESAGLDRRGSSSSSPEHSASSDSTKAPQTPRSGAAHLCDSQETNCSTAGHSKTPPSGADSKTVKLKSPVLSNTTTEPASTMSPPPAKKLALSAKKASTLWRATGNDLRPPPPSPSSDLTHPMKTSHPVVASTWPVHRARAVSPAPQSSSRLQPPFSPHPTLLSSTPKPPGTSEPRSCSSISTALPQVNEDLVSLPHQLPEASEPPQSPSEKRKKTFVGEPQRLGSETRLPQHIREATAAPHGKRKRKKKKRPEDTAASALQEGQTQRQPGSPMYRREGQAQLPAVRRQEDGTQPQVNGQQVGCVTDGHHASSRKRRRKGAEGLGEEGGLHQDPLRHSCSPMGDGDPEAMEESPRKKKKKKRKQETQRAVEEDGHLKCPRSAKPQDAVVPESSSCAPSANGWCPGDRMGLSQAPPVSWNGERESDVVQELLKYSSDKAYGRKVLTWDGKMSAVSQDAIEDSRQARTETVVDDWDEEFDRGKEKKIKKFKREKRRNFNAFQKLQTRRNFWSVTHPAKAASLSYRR
In short: as §1

USP38 = biological target: T2, USP38 (UniProt Q8NB14)
T2 sequence (whole entry): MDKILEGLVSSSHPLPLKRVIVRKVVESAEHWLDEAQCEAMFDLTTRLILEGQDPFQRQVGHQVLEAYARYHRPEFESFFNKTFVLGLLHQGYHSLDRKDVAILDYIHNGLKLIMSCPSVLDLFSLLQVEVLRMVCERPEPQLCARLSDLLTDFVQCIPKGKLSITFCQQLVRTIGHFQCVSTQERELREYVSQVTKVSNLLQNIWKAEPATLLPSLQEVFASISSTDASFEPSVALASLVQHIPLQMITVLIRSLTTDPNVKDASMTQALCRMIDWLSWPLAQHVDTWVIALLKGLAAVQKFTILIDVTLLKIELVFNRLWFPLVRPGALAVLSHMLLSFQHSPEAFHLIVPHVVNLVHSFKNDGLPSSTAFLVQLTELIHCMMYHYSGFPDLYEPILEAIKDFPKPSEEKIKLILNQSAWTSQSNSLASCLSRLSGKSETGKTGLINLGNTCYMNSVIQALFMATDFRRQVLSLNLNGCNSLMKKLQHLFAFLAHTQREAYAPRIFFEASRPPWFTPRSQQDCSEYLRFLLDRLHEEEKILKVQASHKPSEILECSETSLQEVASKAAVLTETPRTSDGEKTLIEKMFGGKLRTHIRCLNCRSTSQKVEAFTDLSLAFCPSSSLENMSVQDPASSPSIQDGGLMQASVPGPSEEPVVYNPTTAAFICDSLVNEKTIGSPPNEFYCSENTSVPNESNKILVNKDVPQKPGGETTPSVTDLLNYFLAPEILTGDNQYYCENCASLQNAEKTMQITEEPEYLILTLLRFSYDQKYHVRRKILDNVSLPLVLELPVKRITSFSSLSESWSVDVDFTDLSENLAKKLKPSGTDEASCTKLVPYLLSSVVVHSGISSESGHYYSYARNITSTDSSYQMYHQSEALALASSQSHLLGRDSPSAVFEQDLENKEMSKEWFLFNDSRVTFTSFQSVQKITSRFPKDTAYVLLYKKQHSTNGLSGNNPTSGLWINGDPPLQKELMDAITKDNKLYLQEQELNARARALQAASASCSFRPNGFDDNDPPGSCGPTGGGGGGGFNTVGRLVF
In short: as §1

USP39 = biological target: T3, USP39 (UniProt Q53GS9)
T3 sequence (whole entry): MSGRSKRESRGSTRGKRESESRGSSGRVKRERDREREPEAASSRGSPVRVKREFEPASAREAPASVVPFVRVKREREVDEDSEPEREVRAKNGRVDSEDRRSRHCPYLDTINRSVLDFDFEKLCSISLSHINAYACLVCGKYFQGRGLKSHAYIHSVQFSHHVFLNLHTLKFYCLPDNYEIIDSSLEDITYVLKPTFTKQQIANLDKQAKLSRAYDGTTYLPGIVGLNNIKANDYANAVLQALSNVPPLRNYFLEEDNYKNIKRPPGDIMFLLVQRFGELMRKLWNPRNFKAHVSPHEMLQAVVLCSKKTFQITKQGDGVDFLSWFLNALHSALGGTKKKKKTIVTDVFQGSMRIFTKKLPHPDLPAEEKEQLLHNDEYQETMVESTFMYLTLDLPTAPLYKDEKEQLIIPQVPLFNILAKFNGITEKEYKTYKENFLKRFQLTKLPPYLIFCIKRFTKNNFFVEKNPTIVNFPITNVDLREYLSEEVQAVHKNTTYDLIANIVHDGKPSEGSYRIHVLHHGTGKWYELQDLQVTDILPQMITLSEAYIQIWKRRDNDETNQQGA
In short: as §1

USP4 = biological target: T4, USP4 (UniProt Q13107)
T4 sequence (whole entry): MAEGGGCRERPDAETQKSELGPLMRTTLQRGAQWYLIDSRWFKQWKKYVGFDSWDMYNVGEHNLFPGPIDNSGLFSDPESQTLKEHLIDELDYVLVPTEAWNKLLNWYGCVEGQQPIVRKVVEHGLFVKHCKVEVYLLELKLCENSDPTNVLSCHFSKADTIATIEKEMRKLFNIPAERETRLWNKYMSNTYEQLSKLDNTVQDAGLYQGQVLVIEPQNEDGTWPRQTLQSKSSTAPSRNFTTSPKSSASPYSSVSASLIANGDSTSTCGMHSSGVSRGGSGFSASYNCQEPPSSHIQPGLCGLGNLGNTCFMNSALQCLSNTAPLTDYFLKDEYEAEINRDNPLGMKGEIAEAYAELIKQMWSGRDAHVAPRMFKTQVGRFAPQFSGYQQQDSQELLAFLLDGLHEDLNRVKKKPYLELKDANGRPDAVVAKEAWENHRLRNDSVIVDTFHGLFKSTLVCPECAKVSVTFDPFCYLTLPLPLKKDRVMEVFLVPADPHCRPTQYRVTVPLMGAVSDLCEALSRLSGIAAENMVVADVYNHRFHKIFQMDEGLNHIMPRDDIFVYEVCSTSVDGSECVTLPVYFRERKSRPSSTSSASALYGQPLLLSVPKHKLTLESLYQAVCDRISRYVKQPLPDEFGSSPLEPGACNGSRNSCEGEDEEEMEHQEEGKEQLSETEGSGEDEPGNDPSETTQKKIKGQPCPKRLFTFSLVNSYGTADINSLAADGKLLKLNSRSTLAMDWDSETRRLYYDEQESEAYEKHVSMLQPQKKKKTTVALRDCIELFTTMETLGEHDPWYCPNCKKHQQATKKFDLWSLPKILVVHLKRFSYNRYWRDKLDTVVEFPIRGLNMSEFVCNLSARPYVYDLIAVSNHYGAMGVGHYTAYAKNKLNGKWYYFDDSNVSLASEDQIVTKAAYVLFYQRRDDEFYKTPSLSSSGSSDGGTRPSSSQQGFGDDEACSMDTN
In short: as §1

Measured: log2 ratio of Biotin-Ahx-Ub-VS probe labelling

Sequence of USP34 (Q70CQ2 whole entry, the tested form may be a part): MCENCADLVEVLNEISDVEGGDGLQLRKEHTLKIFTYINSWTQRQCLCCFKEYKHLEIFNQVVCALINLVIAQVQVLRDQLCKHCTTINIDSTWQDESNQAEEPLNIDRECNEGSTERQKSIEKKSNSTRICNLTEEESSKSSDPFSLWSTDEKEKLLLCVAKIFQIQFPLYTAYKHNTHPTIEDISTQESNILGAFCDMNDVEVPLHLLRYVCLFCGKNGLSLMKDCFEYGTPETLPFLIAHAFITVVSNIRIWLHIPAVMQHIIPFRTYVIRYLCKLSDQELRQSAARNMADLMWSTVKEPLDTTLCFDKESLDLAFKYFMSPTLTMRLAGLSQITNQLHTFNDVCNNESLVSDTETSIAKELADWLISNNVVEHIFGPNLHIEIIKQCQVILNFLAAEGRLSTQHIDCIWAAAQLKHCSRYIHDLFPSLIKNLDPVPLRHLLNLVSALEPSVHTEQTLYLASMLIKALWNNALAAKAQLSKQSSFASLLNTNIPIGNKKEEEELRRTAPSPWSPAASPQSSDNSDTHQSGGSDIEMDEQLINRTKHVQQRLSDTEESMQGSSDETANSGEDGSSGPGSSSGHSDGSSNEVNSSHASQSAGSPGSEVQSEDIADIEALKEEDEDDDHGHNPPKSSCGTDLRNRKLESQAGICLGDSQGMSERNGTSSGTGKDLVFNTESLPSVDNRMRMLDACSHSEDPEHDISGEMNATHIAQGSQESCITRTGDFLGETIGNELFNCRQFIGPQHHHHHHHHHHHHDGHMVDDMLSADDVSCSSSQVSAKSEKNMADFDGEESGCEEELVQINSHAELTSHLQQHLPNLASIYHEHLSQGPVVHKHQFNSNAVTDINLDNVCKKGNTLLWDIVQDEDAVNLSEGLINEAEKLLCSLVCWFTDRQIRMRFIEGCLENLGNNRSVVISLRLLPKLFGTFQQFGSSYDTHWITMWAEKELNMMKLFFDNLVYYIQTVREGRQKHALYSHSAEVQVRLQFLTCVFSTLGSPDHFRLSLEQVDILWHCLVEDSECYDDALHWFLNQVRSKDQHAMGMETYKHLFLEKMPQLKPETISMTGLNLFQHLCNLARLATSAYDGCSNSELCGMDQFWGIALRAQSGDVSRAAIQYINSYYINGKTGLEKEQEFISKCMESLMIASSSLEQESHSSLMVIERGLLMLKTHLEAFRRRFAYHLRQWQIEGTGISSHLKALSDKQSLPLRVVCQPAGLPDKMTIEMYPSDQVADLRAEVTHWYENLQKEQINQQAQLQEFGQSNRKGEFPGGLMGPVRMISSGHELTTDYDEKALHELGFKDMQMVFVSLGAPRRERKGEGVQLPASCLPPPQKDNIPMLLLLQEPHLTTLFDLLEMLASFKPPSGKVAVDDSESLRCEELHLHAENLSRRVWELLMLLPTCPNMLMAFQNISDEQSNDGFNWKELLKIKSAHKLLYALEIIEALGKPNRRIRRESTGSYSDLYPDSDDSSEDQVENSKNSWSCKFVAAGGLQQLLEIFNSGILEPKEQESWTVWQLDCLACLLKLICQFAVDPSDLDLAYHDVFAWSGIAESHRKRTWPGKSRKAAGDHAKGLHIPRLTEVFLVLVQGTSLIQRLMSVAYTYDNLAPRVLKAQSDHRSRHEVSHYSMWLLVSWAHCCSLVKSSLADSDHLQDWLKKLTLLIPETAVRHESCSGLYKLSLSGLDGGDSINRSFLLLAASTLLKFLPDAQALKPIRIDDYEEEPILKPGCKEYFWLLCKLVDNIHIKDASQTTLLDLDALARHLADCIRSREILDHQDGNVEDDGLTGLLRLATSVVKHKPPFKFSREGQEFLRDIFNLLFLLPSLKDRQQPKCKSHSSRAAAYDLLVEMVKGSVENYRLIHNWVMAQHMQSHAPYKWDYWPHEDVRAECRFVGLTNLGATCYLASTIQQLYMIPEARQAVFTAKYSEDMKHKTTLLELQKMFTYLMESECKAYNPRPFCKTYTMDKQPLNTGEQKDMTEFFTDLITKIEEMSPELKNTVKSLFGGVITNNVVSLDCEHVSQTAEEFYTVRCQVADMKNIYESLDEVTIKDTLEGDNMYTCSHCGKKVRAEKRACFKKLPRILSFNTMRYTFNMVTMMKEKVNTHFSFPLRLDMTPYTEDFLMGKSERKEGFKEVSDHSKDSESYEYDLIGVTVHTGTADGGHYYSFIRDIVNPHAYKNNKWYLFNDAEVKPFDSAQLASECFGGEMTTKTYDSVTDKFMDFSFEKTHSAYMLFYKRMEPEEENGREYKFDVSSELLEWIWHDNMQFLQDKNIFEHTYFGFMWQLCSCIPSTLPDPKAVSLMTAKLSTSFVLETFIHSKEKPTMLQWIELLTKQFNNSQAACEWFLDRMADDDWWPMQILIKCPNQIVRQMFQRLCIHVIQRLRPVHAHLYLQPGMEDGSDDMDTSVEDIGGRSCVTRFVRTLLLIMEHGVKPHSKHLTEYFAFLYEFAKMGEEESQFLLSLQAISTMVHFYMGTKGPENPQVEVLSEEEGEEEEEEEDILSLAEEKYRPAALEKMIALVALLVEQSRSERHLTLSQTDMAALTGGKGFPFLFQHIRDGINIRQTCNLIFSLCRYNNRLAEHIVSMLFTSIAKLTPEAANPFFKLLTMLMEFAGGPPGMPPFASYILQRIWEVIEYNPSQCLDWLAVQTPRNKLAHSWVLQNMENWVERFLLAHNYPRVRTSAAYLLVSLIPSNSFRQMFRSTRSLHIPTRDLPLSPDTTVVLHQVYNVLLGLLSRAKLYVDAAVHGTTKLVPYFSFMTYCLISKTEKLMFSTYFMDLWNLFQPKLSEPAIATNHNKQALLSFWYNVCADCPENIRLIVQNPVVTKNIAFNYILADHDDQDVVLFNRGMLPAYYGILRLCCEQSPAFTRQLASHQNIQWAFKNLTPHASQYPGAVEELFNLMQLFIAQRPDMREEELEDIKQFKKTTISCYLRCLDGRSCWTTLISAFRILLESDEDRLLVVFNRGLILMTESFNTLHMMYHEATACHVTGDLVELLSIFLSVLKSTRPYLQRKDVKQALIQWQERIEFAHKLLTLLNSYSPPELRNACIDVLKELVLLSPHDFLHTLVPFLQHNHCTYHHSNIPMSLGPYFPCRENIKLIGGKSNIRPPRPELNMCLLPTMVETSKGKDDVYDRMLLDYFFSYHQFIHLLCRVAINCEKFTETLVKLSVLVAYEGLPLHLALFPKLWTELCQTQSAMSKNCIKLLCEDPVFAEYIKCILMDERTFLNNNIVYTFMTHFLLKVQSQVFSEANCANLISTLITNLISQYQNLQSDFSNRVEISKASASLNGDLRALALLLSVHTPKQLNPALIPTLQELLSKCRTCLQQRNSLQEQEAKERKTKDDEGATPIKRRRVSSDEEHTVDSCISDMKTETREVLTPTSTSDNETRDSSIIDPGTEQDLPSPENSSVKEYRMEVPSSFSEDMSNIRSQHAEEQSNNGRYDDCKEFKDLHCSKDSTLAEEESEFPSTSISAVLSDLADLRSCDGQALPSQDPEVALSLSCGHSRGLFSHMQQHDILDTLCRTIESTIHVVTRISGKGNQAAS

O=C(CCl)NCC(=O)N1CCCC1
inactive: USP34 0.0366 | USP36 -0.0373 | USP38 0.115 | USP39 0.319 | USP4 -0.0182
